PubChem BioAssay AID488789 (Broad Institute, 2010)
Entries with a potency or affinity are not part of this list. Inconclusive results are not listed. Calls of active or inactive are those of the source.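 Rule for the calls: active = samples whose fitted half-maximal inhibition concentration is no more than ten times the top valid dose tested; inconclusive = flat response between -70 and -30, or invalid curve fit; inactive = flat within 30 of zero, potency above limit, or signal rising.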

Biological target: Trypsin (Sus scrofa) (UniProt P00761)
Sequence (P00761 whole entry, looked up): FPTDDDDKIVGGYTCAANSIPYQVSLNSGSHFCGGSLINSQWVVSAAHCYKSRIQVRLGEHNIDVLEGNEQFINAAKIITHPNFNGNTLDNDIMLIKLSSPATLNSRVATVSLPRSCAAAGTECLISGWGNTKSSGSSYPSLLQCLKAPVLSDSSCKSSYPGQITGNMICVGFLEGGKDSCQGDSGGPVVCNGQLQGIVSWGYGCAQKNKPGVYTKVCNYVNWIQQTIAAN
Test: trypsin protease activity blockade – biochemical, quenched peptide fluorescence, cherry-pick, selectivity assay for Rce1 protease inhibitor project, dose response (AID 488789);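 note: more negative means stronger trypsin inhibition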
Conditions: porcine trypsin, quenched peptide cleavage fluorescence; series mostly up to 10 µM

outcome, inactive:
CCOC(=O)C[n+]1ccc2c([nH]c3ccccc32)c1C
Cc1cc(C)c2cc(C#N)c(NCCCNC(=O)CCC(=O)O)nc2c1
CCN(Cc1ccccc1)S(=O)(=O)c1ccc(C(=O)N(CCCN(C)C)c2nc3cc(C)cc(C)c3s2)cc1
CCn1nc(C)cc1C(=O)NC1CC(C)(C)Cc2c1cnn2-c1cccc(F)c1 (configuration not stated)
CCOc1ccc(N(Cc2ccc(OC)cc2)C(=O)c2ccco2)cc1
CCN(CC)CCN(C(=O)c1ccc2ccccc2c1)c1nc2cc3c(cc2s1)OCO3
O=[N+]([O-])c1ccc(-c2cnc(SC(c3ccccc3)c3ccccc3)[nH]2)cc1
CC1CCC/C(=C\Nc2ccccc2C(=O)O)C1=O (configuration not stated)
COc1cccc(-c2csc(N3CCN(C(=O)NC45CC6CC(CC(C6)C4)C5)CC3)n2)c1
CN(C)c1ccc(/C=N/NC(=O)CNC(=O)c2ccco2)cc1
O=C(NCC1CC1)c1cc(-c2ccccc2)nn1CC1CC(c2cccc([N+](=O)[O-])c2)=NO1 (configuration not stated)
O=C(Nc1ccc(N2CCOCC2)c(Cl)c1)c1cc2ccccc2o1
COc1ccc(C(=O)/C=C/c2ccc(OC)cc2OC)c(O)c1
CN(C(=O)COC(=O)c1cc([N+](=O)[O-])ccc1Sc1ccccc1)C1CCS(=O)(=O)C1 (configuration not stated)
O=C(CN(C1CCCCC1)C1CCCCC1)N1CCc2ccccc2C1
c1cnn(Cc2cnc(N3CCOCC3)s2)c1
COc1ccc(OC)c(/C=N/c2c(-c3ccc(O)c(OC)c3)nc3ccccn23)c1
CCOc1ccc(-n2c(SCc3ccc([N+](=O)[O-])cc3)nnc2-c2ccc(OC)cc2)cc1
O=C(c1cnc2n(c1=O)CCS2)N1CCN(C(c2ccccc2)c2ccc(Cl)cc2)CC1 (configuration not stated)
C[n+]1c2n(c3ccccc31)N=C(c1cc(C(C)(C)C)c(O)c(C(C)(C)C)c1)CS2
CCOc1cccc(-c2nn(-c3ccccc3)cc2/C=C(/C#N)C(=O)NCCCn2ccnc2)c1
Cc1cc(C(=O)N[C@H](c2ccccc2)[C@@]2(C)C[C@@H]2[C@@H](C)C(=O)Nc2ccc3ccccc3c2)n(C)n1
COc1ccc(CCN(C)C(=O)c2ccc(S(=O)(=O)Nc3ccccc3C)cc2)cc1OC
CN(C)CCN(C(=O)c1ccc2ccccc2c1)c1nc2ccc(Br)cc2s1
COc1ccc(-n2c(SCc3ccc([N+](=O)[O-])cc3)nnc2-c2ccc(C)cc2)cc1
CCCCn1c(=O)[nH]c(=O)c2c1nc(-c1ccc(OC)c(Br)c1)n2CC(C)C
c1coc(-c2ccnc3ncnn23)c1
Cc1ccc(OCCn2c3ccccc3n3nc(C)c(=O)nc23)cc1
COc1ccc(CC(=O)OCC(=O)Nc2ccc(Br)cc2)cc1
Cc1ccccc1OC(C)C(=O)N1CCC(Cc2ccccc2)CC1 (configuration not stated)
COc1ccccc1/C=C/C=N/NC(=O)CN1CCN(S(=O)(=O)c2ccc(C)cc2)CC1
NC(=NCCCCCCN=C(N)/N=C(\N)Nc1ccc(Cl)cc1)/N=C(\N)Nc1ccc(Cl)cc1
CCn1c(COc2cccc(C)c2)nnc1SCC(=O)NC1CCCC1
CC(NC(=O)/C(C#N)=C/c1ccc(Cl)c([N+](=O)[O-])c1)c1ccccc1 (configuration not stated)
COc1cc(-c2nc3ccccn3c2/N=C/c2ccccc2)ccc1O
CCO[C@H]1OC(C(=O)Nc2ccccc2)=C[C@@H](c2csc3ccccc23)[C@@H]1CCCO
COc1ccc(NS(=O)(=O)c2c(C)cc(C)cc2C)cc1
